Bioassay records as filed in PubChem.
Only some compounds are listed: those with a hit (about 12% of all), similar ones and a draw of the others.
BAZ2B block: BAZ2B (human) inhibition. Q9UIF8. actives 4.4% (n = 360,000). AlphaScreen BAZ2B-H3K14Ac peptide displacement. AID 504333. Potency, µM (doses to about 114 µM), inactives show at the top dose activity change, negative = inhibition, actives largely listed as inhibitors; note: % is set by controls: 0 for no effect and ±100 for the full control effect; nearly all actives have a fitted effect of over 60% in size
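AlphaScreen displacement of biotin-H3(5-23)K14Ac peptide (50 nM final) from BAZ2B (50 nM final) in PBS pH 7.4, 0.01% Tween-20; complex preformed 30 min RT, then compounds (top 110 uM) 30 min RT, beads 20 min dark.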
HP1b binding inh: HP1-beta chromodomain-methylated histone interaction inhibition | Potency, µM (highest dose often 114 µM), for inactives: top-dose activity change, negative = inhibition, actives largely listed as inhibitors | AlphaScreen HP1-beta / biotin-H3K9me3 peptide binding | P83916 | actives 0.56% (n = 390,000) | AID 540317; note: nearly all actives have a fitted effect of over 70% in size
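AlphaScreen: HP1-beta (50 nM) preformed 30 min with biotin-H3(1-18)K9me3 peptide (50 nM) in PBS pH 7.4, 0.01% Tween-20. Compound added for 30 min at RT, then streptavidin donor/nickel chelate acceptor beads (10 ug/mL) for 30 min.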
JMJD2A Tudor: JMJD2A Tudor domain (human) inhibition; actives 4.4% (n = 390,000); AlphaScreen JMJD2A-Tudor / H3K4me3 peptide binding; Potency, µM (series often up to 114 µM), for inactives: at the top dose activity change, negative = inhibition, actives largely listed as inhibitors; O75164; note: % is set by controls: 0 for no effect and ±100 for the full control effect; nearly all actives have a fitted effect of over 50% in size
TDP1 inh: blocks human tyrosyl-DNA phosphodiesterase 1; AID 485290; recombinant TDP1, AlphaScreen DNA substrate cleavage; Potency, µM (top dose mostly 130 µM), for inactives: top-dose activity change, negative = inhibition, actives largely listed as inhibitors; actives 0.28% (n = 350,000); Q9NUW8; note: % is set by controls: 0 for no effect and ±100 for the full control effect; nearly all actives have a fitted effect of over 40% in size
Target sequence (Q9NUW8 whole entry, looked up): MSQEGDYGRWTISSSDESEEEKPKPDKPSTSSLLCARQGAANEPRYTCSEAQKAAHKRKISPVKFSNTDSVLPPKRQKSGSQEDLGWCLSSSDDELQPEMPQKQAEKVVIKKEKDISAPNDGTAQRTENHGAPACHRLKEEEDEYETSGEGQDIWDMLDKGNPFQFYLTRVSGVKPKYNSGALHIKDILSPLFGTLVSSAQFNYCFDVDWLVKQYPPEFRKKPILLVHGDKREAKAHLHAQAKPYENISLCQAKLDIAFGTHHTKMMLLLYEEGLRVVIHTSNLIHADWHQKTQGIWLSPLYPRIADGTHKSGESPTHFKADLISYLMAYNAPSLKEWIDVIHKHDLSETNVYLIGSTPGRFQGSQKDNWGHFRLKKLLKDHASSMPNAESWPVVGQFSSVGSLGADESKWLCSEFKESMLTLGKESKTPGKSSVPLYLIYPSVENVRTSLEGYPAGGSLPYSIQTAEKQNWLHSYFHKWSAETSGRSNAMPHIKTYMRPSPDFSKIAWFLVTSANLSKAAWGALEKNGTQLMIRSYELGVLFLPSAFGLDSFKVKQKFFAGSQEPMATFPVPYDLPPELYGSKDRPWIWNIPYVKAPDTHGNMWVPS
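Signal: AlphaScreen proximity between streptavidin donor and anti-FITC acceptor beads on intact substrate. Reaction: Tdp1 1 nM, substrate 15 nM final, 5 min RT after 15 min compound preincubation.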
Sfp inh: Sfp phosphopantetheinyl transferase inhibition; actives 3.5% (n = 310,000); Biochemical Sfp PPTase activity, qHTS; Potency, µM, without a hit: largest response in the series, negative = inhibition, hits mostly inhibitors; Q9F4F7; AID 1490;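 note: the enzyme is Sfp with the accession as filed and its product quenches rhodamine fluorescence; 0% = enzyme reaction without inhibitor and -100% = no enzyme wells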
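After 15 min at room temperature with compound, 15 nM Sfp received 5 uM rhodamine-CoA plus 12.5 uM BHQ-2-ybbR (50 mM Hepes pH 7.6, 10 mM MgCl2). Rate came from the fluorescence difference over 30 min, ex 525/em 598 nm.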
G9a inh: G9a (human) methyltransferase inhibition; G9a H3K9 monomethylation, AlphaScreen, 2 h; Q96KQ7; Potency, µM (highest dose often 102 µM), for the others: top-dose activity, negative = inhibition, usual class: inhibitors; actives 8.8% (n = 350,000); AID 504332; note: % is set by controls: 0 for no effect and ±100 for the full control effect; nearly all actives have a fitted effect of over 75% in size
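Using a bead-based AlphaScreen, monomethylated H3K9 product from 2 h room-temperature reactions (G9a 20 nM, peptide 500 nM, SAM 20 uM) was detected with 0.5 ug/mL rabbit anti-H3K9me1 antibody.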
An asterisk follows results filed as active; [ ] = remark or other dose. Calls come from the whole dose curve; as a rule, active = well fitted curve in the direction sought with a large enough effect; inconclusive = small, poorly fitted or top-dose-only effect, or another doubt; inactive = no such curve, though single readings can be large; an effect the other way counts as inactive or inconclusive. Potency is the fitted concentration of half-maximal effect.

What do the screens show for `O=C1N=c2ccccc2=C1c1sc(=S)n(CC2CCCO2)c1O` (stereo not given)?
BAZ2B block: inconclusive; HP1b binding inh: 9%; JMJD2A Tudor: -8%; TDP1 inh: 2%; Sfp inh: 6%; G9a inh: inconclusive

Results for O=C(NC(=S)N1CCCc2ccccc21)c1ccco1 ?
BAZ2B block: inconclusive; HP1b binding inh: 19%; JMJD2A Tudor: -22%; TDP1 inh: 8%; Sfp inh: inconclusive; G9a inh: 45µM*

How did COc1ccc(CC(=O)Nc2sc3c(c2C(N)=O)CCCC3)cc1 do in these assays?
BAZ2B block: -3%; HP1b binding inh: 44%; JMJD2A Tudor: -25%; Sfp inh: 11%; G9a inh: 7%

Results for O=C(Oc1cc(Cl)ccc1Cl)c1ccc(N2CCOCC2)c([N+](=O)[O-])c1 ?
BAZ2B block: inconclusive; HP1b binding inh: inconclusive; JMJD2A Tudor: 35µM*; TDP1 inh: 8%; Sfp inh: -3%; G9a inh: inconclusive

Results for CCCCn1c(O)c(/C=C/C=C/C=Nc2ccccc2)sc1=S ?
BAZ2B block: 6.3µM*; HP1b binding inh: 3.2µM*; JMJD2A Tudor: inconclusive; TDP1 inh: 8%; Sfp inh: -34%; G9a inh: 2.8µM*

How did CCOC(=O)c1ccccc1NC(=O)Cn1c(=O)n(CCC(=O)NCc2ccccc2OC)c(=O)c2ccccc21 do in these assays?
BAZ2B block: -9%; HP1b binding inh: 14%; JMJD2A Tudor: -11%; TDP1 inh: -4%; G9a inh: -6%[59 µM]

What do the screens show for `COc1ccc(-c2nc(-c3ccccc3)c(NCc3ccccc3)o2)cc1`?
TDP1 inh: 5%; Sfp inh: -12%

How did CCc1nn(CC(=O)NC(C)CCc2ccccc2)c(=O)c2cc3c(OC)cccc3n12 (stereo not given) do in these assays?
BAZ2B block: 2%; HP1b binding inh: 21%; JMJD2A Tudor: 7%; TDP1 inh: 4%; G9a inh: 26%[59 µM]

How did CC1CN(S(=O)(=O)c2cccc(C(=O)Nc3cc(Cl)ccc3N3CCOCC3)c2)CC(C)O1 (stereo not given) do in these assays?
BAZ2B block: 12%; HP1b binding inh: 41%; JMJD2A Tudor: -8%; TDP1 inh: 1%; G9a inh: -12%[59 µM]

Results for Cc1oc(C(=O)O)cc1COc1ccc2c3c(c(=O)oc2c1C)CCC3 ?
BAZ2B block: 13µM*; HP1b binding inh: 17%; JMJD2A Tudor: 2%; Sfp inh: 3%; G9a inh: 50µM*

How did O=C(CSCc1ccco1)Nc1cc(C(F)(F)F)ccc1N1CCOCC1 do in these assays?
BAZ2B block: -32%; HP1b binding inh: 19%; JMJD2A Tudor: -16%; TDP1 inh: 4%; Sfp inh: 56µM*; G9a inh: inconclusive

Results for COc1ccc(NC(C)C(=O)Nc2cc(C(F)(F)F)ccc2N2CCOCC2)c(OC)c1 (stereo not given) ?
BAZ2B block: 32µM*; HP1b binding inh: inconclusive; JMJD2A Tudor: 45µM*; TDP1 inh: 14%; Sfp inh: 15%; G9a inh: inconclusive

What do the screens show for `Cc1ccc(-c2nn(-c3cc(N4CCNCC4)ccc3[N+](=O)[O-])c(=O)c3ccccc23)cc1`?
BAZ2B block: -37%; HP1b binding inh: inconclusive; JMJD2A Tudor: inconclusive; TDP1 inh: 7%; Sfp inh: -26%; G9a inh: 32µM*

Results for Cc1cccc(C)c1NC(=S)N(CCN(C)C)C(C)c1cccnc1 (stereo not given) ?
BAZ2B block: -24%; HP1b binding inh: 31%; JMJD2A Tudor: -13%; TDP1 inh: 8%; Sfp inh: 79µM*; G9a inh: -1%[59 µM]

How did c1ccc(OCc2nn3c(Cn4nnc5ccccc54)nnc3s2)cc1 do in these assays?
BAZ2B block: -8%; HP1b binding inh: inconclusive; JMJD2A Tudor: inconclusive; TDP1 inh: -5%; Sfp inh: 13µM*; G9a inh: 2.8µM*

Results for COCCCNc1nc(N)c([N+](=O)[O-])c(Nc2cc(OC)ccc2OC)n1 ?
BAZ2B block: -2%; HP1b binding inh: 10%; JMJD2A Tudor: -2%; TDP1 inh: 8%; Sfp inh: 10%; G9a inh: -6%

Results for O=c1c(CCc2ccccc2)nc2cnc(N3CCNCC3)nc2n1C1CC1 ?
Sfp inh: 2%; G9a inh: -11%[0.501 µM]

What do the screens show for `COc1ccccc1NC(=S)N(Cc1ccco1)Cc1cc2ccc(C)c(C)c2[nH]c1=O`?
BAZ2B block: -5%; HP1b binding inh: 7%; JMJD2A Tudor: -32%; TDP1 inh: 8%; Sfp inh: 50µM*; G9a inh: 9%[59 µM]

What do the screens show for `CC1=NN(c2ccccc2)C(=O)/C1=C/N(C)C`?
BAZ2B block: inconclusive; HP1b binding inh: 31%; JMJD2A Tudor: -11%; TDP1 inh: 8%; Sfp inh: -3%

Results for O=C(O)c1cccc(N/N=C/c2cccnc2)c1 ?
BAZ2B block: -13%; HP1b binding inh: 18%; JMJD2A Tudor: -17%; TDP1 inh: -8%; Sfp inh: 23%; G9a inh: 28µM*

What do the screens show for `COC(=O)c1c(NC(=O)COc2ccc(Cl)cc2C)sc2c1CCCCC2`?
BAZ2B block: -10%; HP1b binding inh: -17%; JMJD2A Tudor: -9%; TDP1 inh: -7%[12.3 µM]; G9a inh: 7.9µM*

Results for CCN(CC)c1ccc(/C=N/N2C(C)CCCC2C)c(O)c1 (stereo not given) ?
BAZ2B block: 45µM*; HP1b binding inh: -13%[57 µM]; JMJD2A Tudor: inconclusive; TDP1 inh: 11%; Sfp inh: 2%; G9a inh: 45µM*

What do the screens show for `COc1ccc(-n2nc(N)c(C(N)=O)n2)cc1`?
BAZ2B block: inconclusive; HP1b binding inh: -19%; JMJD2A Tudor: -23%[11.4 µM]; TDP1 inh: 3%; Sfp inh: 10%; G9a inh: 45µM*

What do the screens show for `Cc1cccc(Cn2cnc3c(cnn3-c3ccc(Cl)cc3)c2=O)c1`?
BAZ2B block: -2%; HP1b binding inh: 33%; JMJD2A Tudor: -1%; TDP1 inh: -5%; G9a inh: 4%[59 µM]

Results for O=C(CSc1ccc2c(c1)OCCO2)Nc1ccc(N2CCOCC2)cc1 ?
BAZ2B block: -22%; HP1b binding inh: 13%; JMJD2A Tudor: -4%; TDP1 inh: 5%; Sfp inh: 9%; G9a inh: inconclusive

How did O=CN/C=C/c1cc(O)ccc1O do in these assays?
BAZ2B block: 79µM*; HP1b binding inh: inconclusive; JMJD2A Tudor: 3.2µM*; TDP1 inh: 7.9µM*; Sfp inh: 14µM*; G9a inh: 1.4µM*

How did COc1cccc(C2c3c(-c4ccccc4O)n[nH]c3C(=O)N2CCc2ccc(OC)c(OC)c2)c1 (stereo not given) do in these assays?
BAZ2B block: inconclusive; HP1b binding inh: 3%; JMJD2A Tudor: inconclusive; TDP1 inh: 9%; G9a inh: 1%[59 µM]
